# The source made the active and inactive calls.
# How the values were obtained:
# Albumin (Bos taurus) = Albumin (Bos taurus) (UniProt P02769); test: bovine serum albumin binders on microarray, profiling panel, artefact control for SMM control protein annotation, biochemical, small-molecule microarray, Alexa647 label, 635/667 nm fluorescence (AID 1118); conditions: BSA-A647 binding, fluorescence 635 nm, higher = more signal;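 further: score merges 667 nm emission intensity and signal-to-noise per printed compound spot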
# [1] = small-molecule microarray binders of probe aXIP, primary screen, biochemical, NeuroSMM set, 635/667 nm fluorescence (AID 1119); conditions: higher = more signal, called active from +8 up or from −8 down;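 further: probe is the protein aXip251-270 applied at 1 µg/mL to compound-printed slides; binding of probe to printed compounds measured as 667 nm fluorescence plus signal to noise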
# [2] = small-molecule binders of probe aNOTCH3, primary screen, biochemical, small-molecule microarray, 635/667 nm fluorescence (AID 1120); conditions: higher = more signal;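 further: probe is a biotin-tagged antibody raised against NOTCH3 rather than NOTCH3 protein; score merges spot fluorescence near 667 nm with spot signal to noise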
# [3] = small-molecule binders of probe aNOTCH2, primary screen, biochemical, small-molecule microarray, 635/667 nm fluorescence (AID 1121); conditions: higher = more signal;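 further: score merges feature fluorescence read at 667 nm with its signal to noise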
# [4] = target: Carbonic anhydrase 2 (Homo sapiens) (UniProt P00918); test: CAII small-molecule binders, profiling panel, biochemical, small-molecule microarray, Alexa647-labelled CAII (AID 1122); conditions: CAII-A647 binding fluorescence, higher = more signal
# [5] = COS7 lysate on small-molecule microarray, probe aHis, 635 nm (AID 1123); conditions: COS7 cell lysate, fluorescence, higher = more signal;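 further: z-score combines 667nm fluorescence intensity with signal-to-noise per printed compound spot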
# [6] = compound binding in COS7 lysate, probe aLAP1, primary screen, cell lysate, small-molecule microarray (AID 1124); conditions: probe aLAP1, fluorescence, higher = more signal;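 further: lysate comes from COS7 cells expressing LAP1 and is applied at 0.3 µg/mL; score merges spot fluorescence near 667 nm with signal-to-noise over triplicate slides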
# Sam68 (KHDRBS1) = test: Sam68 small-molecule binders, primary screen, biochemical, small-molecule microarray, 635 nm fluorescence (AID 1125); conditions: small-molecule microarray binding, higher = more signal;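 further: score merges 667 nm channel intensity with signal to noise over triplicate slides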
# [7] = system: Chordin-like protein 2 (CHRDL2); test: CHRDL2 small-molecule binders, primary screen, biochemical, small-molecule microarray, 635 nm fluorescence (AID 1126); conditions: small-molecule microarray binding, fluorescence 635 nm; higher = more signal;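 further: printed compound slides probed with Chrdl2 protein at 4 µg/mL for 1 h at 4 C; score merges 667 nm emission intensity with signal to noise over three replicate slides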
# [8] = target: Concanavalin-A (Canavalia ensiformis) (UniProt P02866); test: ConA small-molecule binders, primary screen, artefact control for SMM control protein annotation, biochemical, small-molecule microarray, Alexa647 label, 635 nm (AID 1127); conditions: ConA-A647 binding fluorescence, higher = more signal;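 further: z combines 667 nm emission intensity with signal-to-noise across three replicate slides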
# [9] = anti-His antibody binders, primary screen, artefact control for SMM control protein annotation, biochemical, small-molecule microarray, 635 nm fluorescence (AID 1128); conditions: anti-His Alexa647 antibody binding, higher = more signal;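 further: score merges feature fluorescence with signal-to-noise for each printed compound spot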
# [10] = system: Human papillomavirus type 1a E7 protein (residues 1-88); test: HPV1a E7 small-molecule binders, primary screen, biochemical, small-molecule microarray, residues 1-88, 635 nm (AID 1129); conditions: small-molecule microarray binding, fluorescence 635 nm; higher = more signal
# [11] = target: Focal adhesion kinase 1 (Homo sapiens) (UniProt Q05397); test: small-molecule microarray binders of FAK, primary screen, biochemical, 635/667 nm fluorescence, BSA, DTT (AID 1130); conditions: PTK2 binding, 635 nm fluorescence, higher = more signal;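 further: composite of spot emission at 667 nm and signal to noise over triplicate slides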
# [12] = system: Fibrinogen (Alexa647-labelled); test: fibrinogen binders on compound microarrays, profiling panel, artefact control for SMM control-protein annotation, biochemical, small-molecule microarray, 635/667 nm fluorescence (AID 1131); conditions: fibrinogen-A647 binding fluorescence, higher = more signal;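 further: z-score merges 667 nm fluorescence with per-spot signal-to-noise over triplicate slides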
# [13] = target: Follistatin (Homo sapiens) (UniProt P19883); test: follistatin binders on small-molecule microarrays, primary screen, biochemical, small-molecule microarray, 635/667 nm fluorescence (AID 1132); conditions: FST binding, 635 nm fluorescence, higher = more signal
# [14] = target: Fibroblast growth factor 2 (Homo sapiens) (UniProt P09038); test: FGF2 binders on small-molecule microarrays, primary screen, biochemical, small-molecule microarray, 635/667 nm fluorescence (AID 1133); conditions: small-molecule microarray binding, FGF2, fluorescence 635/667; higher = more signal
# [15] = mitochondrial membrane potential change in A549 cells, profiling panel, cell-based, JC-1 fluorescence, basal, 24 h, 100 nL (AID 1138); conditions: higher = more signal;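 further: A549 lung adenocarcinoma cells under basal conditions with no added stimulus; test concentration not given here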
# Lefty1 = Lefty1 binders on small-molecule microarrays, primary screen, biochemical, small-molecule microarray, 635/667 nm fluorescence (AID 1139); conditions: small-molecule microarray binding, fluorescence 635/667; higher = more signal
# [16] = system: wheat germ agglutinin (Triticum aestivum), Alexa647-labelled; test: wheat germ agglutinin binders on compound microarrays, profiling panel, artefact control for SMM control-protein annotation, biochemical, small-molecule microarray, 635/667 nm fluorescence (AID 1140); conditions: WGA-A647 binding, 635 nm fluorescence, higher = more signal;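 further: score merges 667 nm feature emission with signal to noise over triplicate slides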
# [17] = target: Luciferin 4-monooxygenase (Photinus pyralis) (UniProt P08659); test: firefly luciferase enzyme inhibitors, primary screen, biochemical, luminescence, purified enzyme, 2006 set (AID 1141); conditions: SteadyGlo luminescence, 30 min, higher = more signal, called active from +8 up or from −8 down;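 further: cell-free assay with purified firefly luciferase at 100 ng per well in PBS; test concentration not given here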
# Sequence of Luciferin 4-monooxygenase (Photinus pyralis) (P08659 whole entry, looked up): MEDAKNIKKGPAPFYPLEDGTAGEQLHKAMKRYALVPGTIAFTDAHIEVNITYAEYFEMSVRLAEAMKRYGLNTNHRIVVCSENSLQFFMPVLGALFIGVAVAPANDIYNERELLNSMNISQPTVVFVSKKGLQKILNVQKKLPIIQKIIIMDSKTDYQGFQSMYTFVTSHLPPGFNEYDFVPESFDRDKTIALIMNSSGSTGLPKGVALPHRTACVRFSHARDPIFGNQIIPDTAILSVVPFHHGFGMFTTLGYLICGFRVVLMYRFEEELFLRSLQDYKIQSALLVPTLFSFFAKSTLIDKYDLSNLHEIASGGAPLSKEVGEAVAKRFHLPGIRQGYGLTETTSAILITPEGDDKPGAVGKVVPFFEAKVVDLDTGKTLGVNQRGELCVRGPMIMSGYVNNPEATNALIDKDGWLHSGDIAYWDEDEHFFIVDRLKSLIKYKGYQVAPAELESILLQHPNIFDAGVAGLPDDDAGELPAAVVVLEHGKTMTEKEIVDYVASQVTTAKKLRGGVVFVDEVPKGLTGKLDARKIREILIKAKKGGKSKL
# Sequence of Concanavalin-A (Canavalia ensiformis) (P02866 whole entry, looked up): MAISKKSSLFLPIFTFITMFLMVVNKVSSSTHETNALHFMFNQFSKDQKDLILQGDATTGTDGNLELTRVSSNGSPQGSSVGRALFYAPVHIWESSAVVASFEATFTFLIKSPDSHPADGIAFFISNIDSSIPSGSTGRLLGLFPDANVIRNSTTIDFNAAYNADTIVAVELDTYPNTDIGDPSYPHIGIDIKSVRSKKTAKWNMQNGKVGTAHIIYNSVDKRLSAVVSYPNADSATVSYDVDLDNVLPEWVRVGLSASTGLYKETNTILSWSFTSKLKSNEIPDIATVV
# Sequence of Fibroblast growth factor 2 (Homo sapiens) (P09038 whole entry, looked up): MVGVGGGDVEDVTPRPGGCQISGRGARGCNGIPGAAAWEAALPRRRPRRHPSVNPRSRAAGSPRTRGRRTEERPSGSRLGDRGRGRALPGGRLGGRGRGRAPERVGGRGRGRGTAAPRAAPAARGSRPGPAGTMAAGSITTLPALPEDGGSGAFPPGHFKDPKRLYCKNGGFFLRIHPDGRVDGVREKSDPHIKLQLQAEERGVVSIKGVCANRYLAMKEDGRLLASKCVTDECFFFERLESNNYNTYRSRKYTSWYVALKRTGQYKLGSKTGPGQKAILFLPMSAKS
# Sequence of Albumin (Bos taurus) (P02769 whole entry, looked up): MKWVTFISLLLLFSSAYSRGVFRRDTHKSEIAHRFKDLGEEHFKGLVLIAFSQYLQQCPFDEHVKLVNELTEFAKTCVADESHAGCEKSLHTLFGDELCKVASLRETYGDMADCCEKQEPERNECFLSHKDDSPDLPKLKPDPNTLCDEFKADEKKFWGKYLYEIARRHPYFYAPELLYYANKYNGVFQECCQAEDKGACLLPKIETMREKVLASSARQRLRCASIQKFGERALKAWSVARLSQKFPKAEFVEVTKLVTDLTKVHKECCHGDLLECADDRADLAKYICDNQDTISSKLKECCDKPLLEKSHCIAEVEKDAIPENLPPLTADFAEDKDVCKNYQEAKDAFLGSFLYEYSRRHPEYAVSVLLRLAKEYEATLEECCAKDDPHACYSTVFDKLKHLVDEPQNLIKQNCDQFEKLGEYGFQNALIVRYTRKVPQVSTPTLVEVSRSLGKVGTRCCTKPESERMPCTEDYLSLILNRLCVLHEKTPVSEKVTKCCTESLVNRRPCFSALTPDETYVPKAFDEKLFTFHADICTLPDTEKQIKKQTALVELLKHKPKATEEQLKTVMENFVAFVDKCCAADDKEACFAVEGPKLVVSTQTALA
# Sequence of Focal adhesion kinase 1 (Homo sapiens) (Q05397 whole entry, looked up): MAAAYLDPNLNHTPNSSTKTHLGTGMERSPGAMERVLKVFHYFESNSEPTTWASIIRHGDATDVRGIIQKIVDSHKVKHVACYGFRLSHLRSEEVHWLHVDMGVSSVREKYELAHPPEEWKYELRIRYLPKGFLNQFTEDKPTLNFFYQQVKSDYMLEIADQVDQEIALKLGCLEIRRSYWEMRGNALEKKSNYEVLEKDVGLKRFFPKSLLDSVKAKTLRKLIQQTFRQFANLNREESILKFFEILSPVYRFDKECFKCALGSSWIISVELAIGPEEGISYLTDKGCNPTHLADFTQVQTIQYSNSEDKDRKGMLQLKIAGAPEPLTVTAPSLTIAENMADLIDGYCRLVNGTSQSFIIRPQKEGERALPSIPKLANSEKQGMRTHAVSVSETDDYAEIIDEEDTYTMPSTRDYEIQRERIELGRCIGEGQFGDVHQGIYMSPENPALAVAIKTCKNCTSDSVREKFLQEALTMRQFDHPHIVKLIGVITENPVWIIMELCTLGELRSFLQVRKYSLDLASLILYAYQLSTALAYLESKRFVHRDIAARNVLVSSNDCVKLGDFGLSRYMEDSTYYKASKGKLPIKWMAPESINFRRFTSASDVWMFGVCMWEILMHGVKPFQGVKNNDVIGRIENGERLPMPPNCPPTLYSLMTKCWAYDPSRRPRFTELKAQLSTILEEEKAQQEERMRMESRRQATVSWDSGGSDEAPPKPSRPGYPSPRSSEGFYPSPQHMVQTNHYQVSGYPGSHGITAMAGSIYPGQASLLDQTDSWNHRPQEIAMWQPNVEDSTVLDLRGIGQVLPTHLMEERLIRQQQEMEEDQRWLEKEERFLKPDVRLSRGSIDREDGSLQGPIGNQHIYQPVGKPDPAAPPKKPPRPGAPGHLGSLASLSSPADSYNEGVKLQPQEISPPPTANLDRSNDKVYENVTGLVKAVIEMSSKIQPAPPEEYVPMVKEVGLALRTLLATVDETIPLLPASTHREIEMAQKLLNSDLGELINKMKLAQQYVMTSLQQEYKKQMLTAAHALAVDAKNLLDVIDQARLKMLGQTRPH
# Sequence of Follistatin (Homo sapiens) (P19883 whole entry, looked up): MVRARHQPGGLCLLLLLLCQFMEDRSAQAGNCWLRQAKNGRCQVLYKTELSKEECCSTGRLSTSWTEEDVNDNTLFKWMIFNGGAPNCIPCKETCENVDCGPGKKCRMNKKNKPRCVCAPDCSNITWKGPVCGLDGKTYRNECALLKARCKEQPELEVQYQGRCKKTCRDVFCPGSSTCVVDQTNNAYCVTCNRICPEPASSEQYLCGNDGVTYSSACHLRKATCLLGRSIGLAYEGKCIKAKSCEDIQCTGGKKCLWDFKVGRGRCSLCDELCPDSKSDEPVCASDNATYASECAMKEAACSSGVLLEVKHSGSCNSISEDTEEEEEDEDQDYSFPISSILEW
structure (smiles),measurement,setting,value
CC(C)=CCCC=C(C)C(O)C1C=CC2C(=O)N(c3ccccc3)C(=O)C2N1Nc1ccc(C#N)cc1 (stereo not given),composite z-score,Albumin (Bos taurus),0.976
same,composite Z-score,[1],-0.213 (inactive)
same,composite z-score,[2],0.518
same,composite z-score,[3],-0.157
same,composite z-score,[4],0.596
same,composite z-score,[5],2.34
same,composite z-score,[6],1.54
same,composite z-score,Sam68 (KHDRBS1),1.03
same,composite z-score,[7],0.173
same,composite z-score,[8],1.11
same,composite z-score,[9],1
same,composite z-score,[10],1.21
same,composite z-score,[11],0.901
same,composite z-score,[12],0.972
same,composite z-score,[13],1.31
same,composite z-score,[14],0.333
same,z-score,[15],-0.902
same,composite z-score,Lefty1,0.507
same,composite z-score,[16],1.06
same,z-score,[17],-1.32 (inactive)
COC(=O)[C@@]1(Cc2ccc(F)cc2)[C@H]2c3cc(C(=O)N4CCCC4)n(Cc4ccccn4)c3C[C@H]2CN1C(=O)c1ccccc1,composite z-score,Albumin (Bos taurus),0.0228
same,composite Z-score,[1],-0.104 (inactive)
same,composite z-score,[2],0.547
same,composite z-score,[3],0.417
same,composite z-score,[4],0.482
same,composite z-score,[5],2.95
same,composite z-score,[6],0.382
same,composite z-score,Sam68 (KHDRBS1),1.17
same,composite z-score,[7],-0.22
same,composite z-score,[8],0.627
same,composite z-score,[9],1.58
same,composite z-score,[10],1.25
same,composite z-score,[11],1.01
same,composite z-score,[12],0.903
same,composite z-score,[13],0.37
same,composite z-score,[14],-0.453
same,z-score,[15],-0.0238
same,composite z-score,Lefty1,-0.2
same,composite z-score,[16],-0.128
same,z-score,[17],1.1 (inactive)
C=CCC(OC(C)=O)[C@@H]1[C@@H](N(Cc2ccc(-c3cccc(C(F)(F)F)c3)o2)C(=O)Cc2ccc(F)cc2)c2cc(OCCCO)ccc2N1C(=O)Cc1ccc2ccccc2c1 (stereo not given in full),composite z-score,Albumin (Bos taurus),-0.0508
same,composite Z-score,[1],-0.186 (inactive)
same,composite z-score,[2],-0.182
same,composite z-score,[3],-0.104
same,composite z-score,[4],-0.25
same,composite z-score,[5],0.121
same,composite z-score,[6],-0.169
same,composite z-score,Sam68 (KHDRBS1),-2.04
same,composite z-score,[7],0.0229
same,composite z-score,[8],-0.492
same,composite z-score,[9],0.114
same,composite z-score,[10],-1.33
same,composite z-score,[11],-0.216
same,composite z-score,[12],-0.193
same,composite z-score,[13],0.112
same,composite z-score,[14],-0.599
same,z-score,[15],0.696
same,composite z-score,Lefty1,-0.482
same,composite z-score,[16],0.0382
same,z-score,[17],-0.442 (inactive)
CCCCC(O)C1C=CC2C(=O)N(c3ccccc3)C(=O)C2N1Nc1ccc([N+](=O)[O-])cc1 (stereo not given),composite z-score,Albumin (Bos taurus),0.894
same,composite Z-score,[1],0.312 (inactive)
same,composite z-score,[2],0.27
same,composite z-score,[3],-0.148
same,composite z-score,[4],0.583
same,composite z-score,[5],2.61
same,composite z-score,[6],0.738
same,composite z-score,Sam68 (KHDRBS1),1.3
same,composite z-score,[7],-0.0818
same,composite z-score,[8],1.02
same,composite z-score,[9],0.709
same,composite z-score,[10],1.24
same,composite z-score,[11],1.16
same,composite z-score,[12],0.992
same,composite z-score,[13],0.825
same,composite z-score,[14],-0.458
same,z-score,[15],-0.52
same,composite z-score,Lefty1,0.264
same,composite z-score,[16],0.68
same,z-score,[17],1.89 (inactive)
COCCOC(=O)N1C(=O)[C@@]2(c3cc(C#CCCO)ccc31)[C@H](C(N)=O)[C@H]1C(=O)O[C@H](c3ccccc3)[C@H](c3ccccc3)N1[C@@H]2c1ccccc1OCCO,composite z-score,Albumin (Bos taurus),0.69
same,composite Z-score,[1],0.689 (inactive)
same,composite z-score,[2],0.0727
same,composite z-score,[3],-0.14
same,composite z-score,[4],0.552
same,composite z-score,[5],1.54
same,composite z-score,[6],0.45
same,composite z-score,Sam68 (KHDRBS1),1.3
same,composite z-score,[7],-0.0675
same,composite z-score,[8],1.14
same,composite z-score,[9],3.07
same,composite z-score,[10],1.21
same,composite z-score,[11],0.425
same,composite z-score,[12],0.897
same,composite z-score,[13],1.19
same,composite z-score,[14],0.516
same,z-score,[15],-0.256
same,composite z-score,Lefty1,0.673
same,composite z-score,[16],0.713
same,z-score,[17],-0.683 (inactive)
CC(C)N1C(=O)C[C@@](C(=O)NCCN2CCOCC2)(c2ccc([N+](=O)[O-])cc2)[C@H]1c1ccc(CO)cc1,composite z-score,Albumin (Bos taurus),0.408
same,composite Z-score,[1],1.96 (inactive)
same,composite z-score,[2],-0.256
same,composite z-score,[3],-0.0836
same,composite z-score,[4],0.642
same,composite z-score,[5],2.2
same,composite z-score,[6],1.24
same,composite z-score,Sam68 (KHDRBS1),-0.395
same,composite z-score,[7],-1.26
same,composite z-score,[8],0.257
same,composite z-score,[9],2.67
same,composite z-score,[10],-0.886
same,composite z-score,[11],-0.455
same,composite z-score,[12],-0.591
same,composite z-score,[13],0.178
same,composite z-score,[14],-0.588
same,z-score,[15],-0.143
same,composite z-score,Lefty1,-0.516
same,composite z-score,[16],0.869
same,z-score,[17],1.42 (inactive)
CCCCCCc1nc(-c2ccc(-c3ccc(Cl)c(Cl)c3)o2)cc2c1[Si](C(C)C)(C(C)C)OC2,composite z-score,Albumin (Bos taurus),0.521
same,composite Z-score,[1],-0.935 (inactive)
same,composite z-score,[2],-0.261
same,composite z-score,[3],-0.156
same,composite z-score,[4],-0.216
same,composite z-score,[5],0.445
same,composite z-score,[6],-0.389
same,composite z-score,Sam68 (KHDRBS1),-0.248
same,composite z-score,[7],-0.834
same,composite z-score,[8],-0.48
same,composite z-score,[9],-0.265
same,composite z-score,[10],-0.819
same,composite z-score,[11],-0.0104
same,composite z-score,[12],-1.85
same,composite z-score,[13],-0.577
same,composite z-score,[14],-0.985
same,z-score,[15],-0.413
same,composite z-score,Lefty1,-0.468
same,composite z-score,[16],0.105
same,z-score,[17],-5.02 (inactive)
O=C(NCC(O)CO)[C@@]1(CCS(=O)(=O)c2ccccc2)N=C(c2ccc(OCCCO)cc2)O[C@H]1c1ccccc1 (stereo not given in full),composite z-score,Albumin (Bos taurus),0.905
same,composite Z-score,[1],1.06 (inactive)
same,composite z-score,[2],0.177
same,composite z-score,[3],0.137
same,composite z-score,[4],0.555
same,composite z-score,[5],3.17
same,composite z-score,[6],1.11
same,composite z-score,Sam68 (KHDRBS1),1.22
same,composite z-score,[7],0.106
same,composite z-score,[8],0.0968
same,composite z-score,[9],1.9
same,composite z-score,[10],1.23
same,composite z-score,[11],1.38
same,composite z-score,[12],0.993
same,composite z-score,[13],1.33
same,composite z-score,[14],-0.0831
same,z-score,[15],-0.503
same,composite z-score,Lefty1,-1.02
same,composite z-score,[16],0.762
same,z-score,[17],-0.845 (inactive)
COC(=O)C[C@H]1O[C@@]2(C[C@@H]1[Si](C)(C)C)C(=O)N(C)c1ccccc12,composite z-score,Albumin (Bos taurus),0.18
same,composite Z-score,[1],-0.701 (inactive)
same,composite z-score,[2],0.0306
same,composite z-score,[3],-0.111
same,composite z-score,[4],0.288
same,composite z-score,[5],0.689
same,composite z-score,[6],0.186
same,composite z-score,Sam68 (KHDRBS1),0.86
same,composite z-score,[7],0.268
same,composite z-score,[8],0.332
same,composite z-score,[9],0.324
same,composite z-score,[10],0.643
same,composite z-score,[11],-0.203
same,composite z-score,[12],0.78
same,composite z-score,[13],0.501
same,composite z-score,[14],0.0172
same,z-score,[15],1.63
same,composite z-score,Lefty1,0.453
same,composite z-score,[16],0.0729
same,z-score,[17],-1.85 (inactive)

# Source: PubChem BioAssay
